Laboratory results reported in PubChem BioAssay.

Assay: binders of probe aFST on microarray, primary screen, stem cell growth factor project, biochemical, small-molecule microarray, fluorescence 635/667 (AID 1086);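 also: score merges 667 nm fluorescence with signal-to-noise of each printed compound spot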
Settings: higher = more signal

Compound | composite z-score
Cc1ccc(S[C@]2(C(=O)NC3CC3)CC(=O)N(Cc3cc(C(F)(F)F)cc(C(F)(F)F)c3)[C@@H]2c2ccc(CO)cc2I)cc1 | 0.457
C[N+](C)(C)CCCC[C@@H]1NC(=O)[C@H]2C[C@@H](C(=O)NCCCCCNC(=O)CS)[C@@H](c3ccc(O)cc3)N2C1=O | 0.104
CC[C@H](C)C(=O)O[C@H]1CC[C@]2(C)C3=C(CCC2C1(C)C)[C@]1(C)CC[C@H]([C@H](C)CCCC(C)C)[C@@]1(C)CC3 (stereo partly specified) | 0.0889
COCCOC(=O)N1C(=O)[C@@]2(c3cc(C#CCC(C(=O)OC)C(=O)OC)ccc31)[C@H](C(=O)N1CCCCCCC1)[C@H]1C(=O)O[C@H](c3ccccc3)[C@H](c3ccccc3)N1[C@@H]2c1ccccc1OCCO | 3.34
C=CCOC(=O)[C@H]1[C@@H]2C(=O)O[C@@H](c3ccccc3)[C@@H](c3ccccc3)N2[C@@H](c2ccc(OCCOC(=O)[C@H]3C[C@H]4C(=O)NCC(=O)N4[C@H]3c3ccc(O)cc3)cc2)[C@]12C(=O)Nc1ccc(I)cc12 | 0.392
CC#CCO[Si](C#CCCCCCC)(C(C)C)C(C)C | -1.3
CC(c1ccccc1)C(O)C1C=CC2C(=O)N(c3ccccc3)C(=O)C2N1Nc1ccc(C#N)cc1 (stereo unspecified) | 1.42
O=C1c2ccccc2[C@@]2(Cc3ccccc3N(Cc3ccccc3)C2=O)[C@H](c2ccc(CO)cc2)N1Cc1ccccc1 | -0.351
CC(C)CNC(=O)[C@@H]1c2ccccc2C(=O)N(CC23CC4CC(CC(C4)C2)C3)[C@H]1c1ccc(CO)cc1 | 0.507

Assay: binders of probe aHhip on microarray, primary screen, stem cell growth factor project, biochemical, small-molecule microarray, fluorescence 635/667 (AID 1087);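 also: score merges spot fluorescence at 667nm with spot signal to noise ratio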
Settings: higher = more signal

Compound | composite z-score
COCCOC(=O)N1C(=O)[C@@]2(c3cc(C#CCNC(N)=O)ccc31)[C@H](C(=O)NC[C@H](O)c1ccccc1)[C@H]1C(=O)O[C@H](c3ccccc3)[C@H](c3ccccc3)N1[C@@H]2c1ccc(OCCO)cc1 | -0.0994
COC(=O)[C@@]1(Cc2ccc(F)cc2)[C@H]2c3cc(C(=O)N(C)C)n(CCn4cc([N+](=O)[O-])nc4C)c3C[C@H]2CN1C(=O)c1ccccc1 | -0.166
CN(C)CCCCNC(=O)[C@H]1C[C@H]2C(=O)N[C@@H](Cc3ccccc3)C(=O)N2[C@H]1c1cccc(OCCO)c1 | 0.0092
CCCCN1CC=CC23O[C@@H]4/C=C\CCC(C)OC(=O)C4[C@H]2C(=O)N(C(C)CO)[C@@H]3C1=O (stereo partly specified) | 0.0373
CCCCC(=C=CC[C@@H](O)c1cccc(OCCO)c1)CCO | -0.128
CN1C=C(C(=O)OCCS(C)(=O)=O)C(C(=O)OCCS(C)(=O)=O)=CC(CCCO)=CC1c1ccc(CN2CCCC2)cc1 (stereo unspecified) | 0.0053
C#CCN(C/C=C/c1ccccc1)[C@H](CO[Si](C)(C)C(C)(C)C)c1ccccc1 | -0.0994
O=C1O[C@H](c2ccccc2)[C@H](c2ccccc2)N2[C@H]1[C@@H](C(=O)N1CCN(c3ncccn3)CC1)[C@]1(C(=O)Nc3ccccc31)[C@H]2c1ccc(O)cc1 | 0.0972
[N-]=[N+]=NCc1ccccc1[C@@H]1OC(c2ccc(OCCCO)cc2)=N[C@]1(Cc1ccccc1)C(=O)NCc1ccccc1 | 0.0373
C=CCOC(=O)[C@H]1[C@@H]2C(=O)O[C@@H](c3ccccc3)[C@@H](c3ccccc3)N2[C@@H](c2ccc(OCCOC(=O)[C@@H]3C[C@@H]4C(=O)N[C@@H](CC(C)C)C(=O)N4[C@@H]3c3ccc(O)cc3)cc2)[C@]12C(=O)Nc1ccc(I)cc12 | 0.15
CC(C)CNC(=O)[C@@]1(C)c2ccccc2C(=O)N(Cc2cc(F)cc(C(F)(F)F)c2)[C@H]1c1ccc(CO)cc1 | 0.0722
NCCCC[C@@H]1NC(=O)[C@H]2C[C@@H](C(=O)O)[C@@H](c3cccc(OCCO)c3)N2C1=O | -0.0474
CC(C)C[C@@H]1NC(=O)[C@H]2C[C@@H](C(=O)NCCCCCNC(=O)CS)[C@@H](c3ccc(O)cc3)N2C1=O | -0.236
CO[C@H]1O[C@H](CO)[C@@H](OC(=O)Nc2ccccc2)[C@@H]2OC(=O)[C@H](Cc3ccccc3)C/C=C/C[C@@H](Cc3ccccc3)C(=O)O[C@@H]12 | -0.0296
CC(C)CNC(=O)[C@@H]1c2ccccc2C(=O)N(Cc2ccccc2Cl)[C@H]1c1ccc(CO)cc1 | -0.236
CCc1cccc(NC(=O)O[C@H]2[C@H](OC(=O)Nc3ccc4c(c3)OCO4)[C@H](OC(=O)Nc3ccc4c(c3)OCO4)[C@@H](OC)O[C@@H]2CO)c1 | -0.0645
CCN(CC)c1ccc(N2CC=CC34O[C@@H]5C=CCOC(=O)[C@@H]5[C@H]3C(=O)N(CCCO)[C@@H]4C2=O)cc1 (stereo partly specified) | 0.0881
